Measurements taken from PubChem BioAssay.
Active and inactive are the calls of the source. Unless noted, no rule for the calls is given here.

Tests used:
[1] = tested on: Wnt5a (protein binding on small-molecule microarray); assay: Wnt5a binders on small-molecule microarray, primary screen, biophysical, 635/667 nm fluorescence (AID 1142); conditions: 635 nm fluorescence, higher = more signal;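 also: fluorescence read at 667 nm with signal to noise per printed feature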
[2] = cell viability in Huh7 cells, primary screen, cytotoxicity control for HCV replication inhibitor project, CellTiter-Glo luminescence, basal, 48 h (AID 1143); conditions: Huh7 HCV replicon, higher = more signal, called active from +8 up or from −8 down;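 also: Huh7 hepatoma cells carrying a hepatitis C replication reporter with no stimulus; test concentration not given here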
[3] = P. aeruginosa biofilm formation inhibitors, primary screen, PAO1 strain, BacTiter-Glo luminescence, LB-PBS (AID 1144); conditions: 12 h, higher = more signal
[4] = CREB reporter modulators without forskolin, primary screen, cell-based, PC12, CRE-LacZ reporter, unstimulated (AID 1145); conditions: no forskolin, luminescence, 4.5 h, higher = more signal, called active from +8 up or from −8 down
[5] = CREB reporter modulators under forskolin, primary screen, cell-based, PC12, CRE-LacZ reporter, forskolin-stimulated (AID 1146); conditions: luminescence, 4.5 h, higher = more signal, called active from +8 up or from −8 down;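 also: PC12 cells with 6xCRE LacZ reporter stimulated by forskolin 10 µM; beta-galactosidase reporter signal reflecting CREB driven transcription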
[6] = target: Streptavidin (Streptomyces avidinii) (UniProt P22629); assay: streptavidin binders on small-molecule microarray, primary screen, artefact control for SMM compound annotation, biophysical, 635/667 nm fluorescence (AID 1147); conditions: streptavidin binding, higher = more signal;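 also: signal reflects streptavidin binding to arrayed compounds as a control protein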
Streptavidin (Streptomyces avidinii), sequence (P22629 whole entry, looked up): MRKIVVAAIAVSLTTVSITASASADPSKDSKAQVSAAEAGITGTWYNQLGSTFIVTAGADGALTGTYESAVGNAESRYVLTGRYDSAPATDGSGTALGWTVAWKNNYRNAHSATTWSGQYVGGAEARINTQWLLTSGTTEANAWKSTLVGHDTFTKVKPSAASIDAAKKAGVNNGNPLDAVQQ

[7] = small-molecule binders of probe aInhba, primary screen, biochemical, small-molecule microarray, 635/667 nm fluorescence (AID 1148); conditions: higher = more signal;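 also: score merges 667nm spot fluorescence with signal-to-noise for antibody binding to printed compounds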
[8] = target: Torsin-1A (Homo sapiens) (UniProt O14656); assay: torsin A binders from cell lysate, primary screen, small-molecule microarray, wild-type, 635/667 nm (AID 1149); conditions: COS7 hTOR1A-WT lysate, 635 nm fluorescence, higher = more signal
Torsin-1A (Homo sapiens), sequence (O14656 whole entry, looked up): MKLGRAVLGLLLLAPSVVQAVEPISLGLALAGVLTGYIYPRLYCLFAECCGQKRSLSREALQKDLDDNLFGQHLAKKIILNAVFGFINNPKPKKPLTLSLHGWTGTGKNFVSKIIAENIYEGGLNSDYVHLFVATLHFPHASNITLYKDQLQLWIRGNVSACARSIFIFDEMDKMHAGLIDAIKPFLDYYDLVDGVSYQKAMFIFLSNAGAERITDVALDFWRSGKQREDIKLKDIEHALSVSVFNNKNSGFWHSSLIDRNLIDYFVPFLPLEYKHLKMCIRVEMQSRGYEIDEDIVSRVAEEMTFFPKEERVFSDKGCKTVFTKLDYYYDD

[9] = target: Torsin-1A (Homo sapiens) (UniProt O14656); assay: small-molecule binders of mutant TOR1A in lysate, primary screen, cell lysate, small-molecule microarray, COS7 lysate, 635/667 nm fluorescence (AID 1150); conditions: COS7 hTOR1A mutant lysate, 635 nm fluorescence, higher = more signal;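 also: score pools 667 nm emission and signal to noise measuring lysate protein binding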
[10] = tested on: Sonic hedgehog protein (Shh); assay: small-molecule binders of Shh protein, primary screen, biochemical, small-molecule microarray, 635/667 nm fluorescence (AID 1151); conditions: small-molecule microarray binding, 635 nm fluorescence; higher = more signal;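 also: Shh protein binding to compounds spotted on small-molecule microarray slides; score combines spot fluorescence intensity with signal-to-noise across triplicate slides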
[11] = E. coli DRC41 culture turbidity changes, primary screen, E. coli filamentation inducer project, strain DRC41, OD650, 48 h (AID 1152);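 also: E. coli MC1000 strain DRC41 lacking acrAB efflux pump and sulA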; conditions: E. coli DRC41 (acrAB sulA), higher = more signal, called active from +8 up or from −8 down
[12] = small-molecule binders of probe aLefty1, primary screen, biochemical, small-molecule microarray, 635/667 nm fluorescence (AID 1153); conditions: higher = more signal;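 also: score merges spot fluorescence with signal-to-noise ratio from the scanned slide images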
[13] = PSAC antagonists in infected red cells, primary screen, cell-based, P. falciparum Indochina, OD700, 1 h (AID 1154); conditions: P. falciparum Indochina infected RBC osmotic lysis, higher = more signal, called active from +8 up or from −8 down
[14] = PSAC antagonists in infected red cells, primary screen, cell-based, P. falciparum Indochina, OD700, 2 h (AID 1155);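 also: lysis reports solute entry through the parasite surface anion channel PSAC; channel blockers reduce lysis of infected cells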; conditions: P. falciparum Indochina infected erythrocytes, osmotic lysis OD700; higher = more signal, called active from +8 up or from −8 down
[15] = osmotic lysis modulators in infected erythrocytes, primary screen, PSAC antagonist project, cell-based, P. falciparum Indochina, OD700, 3 h (AID 1156); conditions: higher = more signal, called active from +8 up or from −8 down
[16] = PSAC antagonists in infected red cells, primary screen, cell-based, P. falciparum Indochina, OD700, 18 h (AID 1157); conditions: P. falciparum Indochina infected erythrocytes, osmotic lysis OD700, 18 h; higher = more signal, called active from +8 up or from −8 down
[17] = modulators of S6 phosphorylation in cells, primary screen, cell-based, A549, cytoblot, luminescence, serum-stimulated (AID 1158); conditions: A549 phospho-S6 cytoblot, 5 h, higher = more signal;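 also: serum-stimulated A549 lung adenocarcinoma cells; signal is phosphorylated S6 detected by cytoblot immunostaining with HRP secondary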
[18] = target: NADPH oxidase 2 (Homo sapiens) (UniProt P04839); assay: NOX2-dependent H2O2 signal modulators, primary screen, NOX inhibitor project, cell-based, HEK293-NOX2, PMA-stimulated, Amplex Red fluorescence (AID 1159); conditions: 45 min, higher = more signal, called active from +8 up or from −8 down; also: test concentration not given here
NADPH oxidase 2 (Homo sapiens), sequence (P04839 whole entry, looked up): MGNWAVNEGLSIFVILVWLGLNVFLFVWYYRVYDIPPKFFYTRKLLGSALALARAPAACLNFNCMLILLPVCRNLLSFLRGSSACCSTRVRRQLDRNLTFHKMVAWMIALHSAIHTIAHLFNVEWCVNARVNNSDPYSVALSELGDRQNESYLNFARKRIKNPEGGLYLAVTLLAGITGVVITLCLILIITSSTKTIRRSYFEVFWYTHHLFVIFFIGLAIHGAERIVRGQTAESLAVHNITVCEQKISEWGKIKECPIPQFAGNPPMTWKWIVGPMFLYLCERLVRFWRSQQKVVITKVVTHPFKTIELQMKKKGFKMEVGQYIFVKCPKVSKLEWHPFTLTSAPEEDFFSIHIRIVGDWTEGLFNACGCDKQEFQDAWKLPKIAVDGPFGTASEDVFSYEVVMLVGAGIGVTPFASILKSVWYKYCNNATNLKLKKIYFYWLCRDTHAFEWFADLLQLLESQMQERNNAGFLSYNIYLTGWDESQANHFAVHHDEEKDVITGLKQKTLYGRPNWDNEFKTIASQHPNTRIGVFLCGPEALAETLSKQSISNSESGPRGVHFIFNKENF

[19] = target: NADPH oxidase 4 (Homo sapiens) (UniProt Q9NPH5); assay: NOX4-dependent H2O2 signal modulators, primary screen, NOX inhibitor project, cell-based, HEK293-NOX4, tetracycline-induced, Amplex Red fluorescence (AID 1160); conditions: 45 min, higher = more signal, called active from +8 up or from −8 down
NADPH oxidase 4 (Homo sapiens), sequence (Q9NPH5 whole entry, looked up): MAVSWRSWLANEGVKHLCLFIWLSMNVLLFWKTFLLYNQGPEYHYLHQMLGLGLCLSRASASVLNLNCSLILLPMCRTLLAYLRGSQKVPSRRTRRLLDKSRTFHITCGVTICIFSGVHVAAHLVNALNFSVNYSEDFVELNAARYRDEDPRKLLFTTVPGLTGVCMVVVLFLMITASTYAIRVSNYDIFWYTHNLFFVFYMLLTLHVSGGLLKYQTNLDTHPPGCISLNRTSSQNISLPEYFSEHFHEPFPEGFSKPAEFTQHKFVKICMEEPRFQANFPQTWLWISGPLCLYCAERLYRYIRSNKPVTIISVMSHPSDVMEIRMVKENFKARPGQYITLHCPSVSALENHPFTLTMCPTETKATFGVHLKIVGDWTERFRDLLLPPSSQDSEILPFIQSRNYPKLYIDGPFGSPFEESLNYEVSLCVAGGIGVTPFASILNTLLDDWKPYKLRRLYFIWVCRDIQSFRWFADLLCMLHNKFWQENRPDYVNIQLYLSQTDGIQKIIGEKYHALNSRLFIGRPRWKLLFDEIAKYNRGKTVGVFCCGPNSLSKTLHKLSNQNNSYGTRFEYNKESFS

[20] = target: NADPH oxidase 5 (Homo sapiens) (UniProt Q96PH1); assay: NOX5-dependent H2O2 signal modulators, primary screen, NOX inhibitor project, cell-based, HEK293-NOX5, Amplex Red fluorescence (AID 1161); conditions: HEK293-NOX5, ionomycin, 45 min, higher = more signal
NADPH oxidase 5 (Homo sapiens), sequence (Q96PH1 whole entry, looked up): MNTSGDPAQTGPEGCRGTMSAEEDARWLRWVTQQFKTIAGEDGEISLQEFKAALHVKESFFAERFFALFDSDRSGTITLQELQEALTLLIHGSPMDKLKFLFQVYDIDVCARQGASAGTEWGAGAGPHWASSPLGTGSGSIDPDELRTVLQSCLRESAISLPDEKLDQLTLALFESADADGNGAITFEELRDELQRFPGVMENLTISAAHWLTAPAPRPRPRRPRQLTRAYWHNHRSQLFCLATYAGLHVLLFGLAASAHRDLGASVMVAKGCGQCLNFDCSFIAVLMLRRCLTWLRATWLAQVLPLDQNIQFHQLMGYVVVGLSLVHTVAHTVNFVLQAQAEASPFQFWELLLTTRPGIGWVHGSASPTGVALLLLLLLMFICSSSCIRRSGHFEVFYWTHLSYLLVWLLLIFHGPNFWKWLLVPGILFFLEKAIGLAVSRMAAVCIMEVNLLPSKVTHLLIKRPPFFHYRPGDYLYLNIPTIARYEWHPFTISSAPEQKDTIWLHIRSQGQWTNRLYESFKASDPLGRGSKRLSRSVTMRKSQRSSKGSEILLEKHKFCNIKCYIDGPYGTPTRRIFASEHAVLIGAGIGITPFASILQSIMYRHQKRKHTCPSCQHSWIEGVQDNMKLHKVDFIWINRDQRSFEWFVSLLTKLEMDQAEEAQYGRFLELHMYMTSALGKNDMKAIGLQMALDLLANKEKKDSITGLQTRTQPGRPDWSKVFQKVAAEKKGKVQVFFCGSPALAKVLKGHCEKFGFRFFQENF

| Structure (SMILES) | composite z-score [1] | z-score [2] | z-score [3] | z-score [4] | z-score [5] | composite z-score [6] | composite z-score [7] | composite z-score [8] | composite z-score [9] | composite z-score [10] | z-score [11] | composite z-score [12] | z-score [13] | z-score [14] | z-score [15] | z-score [16] | z-score [17] | z-score [18] | z-score [19] | z-score [20] |
| --- | --- | --- | --- | --- | --- | --- | --- | --- | --- | --- | --- | --- | --- | --- | --- | --- | --- | --- | --- | --- |
| CCOC(=O)C[C@H]1[C@H](OC(=O)c2ccc(C(=O)c3ccccc3)cc2)[C@@H](NC(=O)CC(C)C)c2cc(OCCCO)ccc2N1C(=O)Cc1ccc(OC)cc1 | 0.11 | -0.349 (inactive) | -0.356 (inactive) | 0.731 (inactive) | -0.117 (inactive) | -0.0635 | 0.128 | 0.311 | 0.498 | -0.0145 | 0.23 (inactive) | 0.243 | 4.38 (inactive) | 0.351 (inactive) | -0.0495 (inactive) | 0.0625 (inactive) | -0.174 | -0.354 (inactive) | 0.528 (inactive) | 0.522 |
| Cc1c(NC(=O)/C(C#N)=C/c2ccccc2Cl)c(=O)n(-c2ccccc2)n1C | 0.27 | -2.11 (inactive) | -0.543 (inactive) | -0.321 (inactive) | -1.21 (inactive) | 1.73 | -0.0195 | 0.461 | 0.159 | 0.0651 | 1.32 (inactive) | -0.296 | 0.471 (inactive) | -1.52 (inactive) | -0.945 (inactive) | -1.34 (inactive) | 1.22 | -3.65 (inactive) | -0.56 (inactive) | 0.29 |
| Nc1cc(Br)ccc1C(=O)O | 0.0415 | 0.389 (inactive) | 0.0538 (inactive) | 0.209 (inactive) | -0.929 (inactive) | 0.689 | -0.0719 | 0.136 | 0.474 | 0.0009 | 0.813 (inactive) | 0.139 | -0.319 (inactive) | 0.371 (inactive) | -0.611 (inactive) | 0.0089 (inactive) | 0.265 | 0.0525 (inactive) | -0.204 (inactive) | 0.142 |
| COc1ccc(C#Cc2ccc3c(c2)[C@]2(C(=O)N3)[C@H](C(=O)N3CCCCCCC3)[C@H]3C(=O)O[C@H](c4ccccc4)[C@H](c4ccccc4)N3[C@@H]2c2ccc(O)cc2)cc1 | 0.696 | -0.71 (inactive) | -0.768 (inactive) | 0.0653 (inactive) | -0.202 (inactive) | 0.627 | 0.939 | 0.589 | 1.42 | 1.6 | -0.821 (inactive) | 2.04 | 0.445 (inactive) | 0.391 (inactive) | -0.562 (inactive) | 0.271 (inactive) | -0.0624 | 0.697 (inactive) | 0.174 (inactive) | 0.00156 |
| COCCCNC(=O)[C@@H]1c2ccccc2C(=O)N(C2Cc3ccccc3C2)[C@H]1c1ccc(CO)cc1 | -0.0499 | 0.646 (inactive) | 0.48 (inactive) | -0.619 (inactive) | -0.67 (inactive) | -0.449 | 0.208 | 0.717 | -0.184 | 0.457 | 0.748 (inactive) | -0.0603 | 3.1 (inactive) | 1.18 (inactive) | 0.65 (inactive) | 0.476 (inactive) | -0.256 | -0.193 (inactive) | 0.444 (inactive) | -0.0459 |
| CCCCC(=C=CC[C@H](O)c1ccc(OCCO)cc1)C[C@H](O)c1cc(Cl)cc(Cl)c1O | -0.223 | -0.849 (inactive) | -0.145 (inactive) | 7.85 (inactive) | -0.218 (inactive) | 0.315 | -0.15 | 0.296 | 0.51 | 0.646 | -0.118 (inactive) | 0.13 | 21.2 (active) | 5.19 (inactive) | 1.56 (inactive) | 1.73 (inactive) | -0.476 | 0.51 (inactive) | -0.667 (inactive) | -1.49 |
| CCN(CC)c1ccc(N2CC=CC34O[C@@H]5C=CCCOC(=O)C5[C@H]3C(=O)N(CCO)[C@@H]4C2=O)cc1 (stereo not given in full) | -0.546 | -0.055 (inactive) | -0.167 (inactive) | 0.191 (inactive) | 0.0371 (inactive) | -1.02 | -0.163 | -0.894 | -1.42 | -0.0352 | 0.286 (inactive) | -0.155 | 1.03 (inactive) | 0.537 (inactive) | 0.836 (inactive) | 0.159 (inactive) | -0.616 | 0.697 (inactive) | -0.513 (inactive) | 1.11 |
| Cc1ccc(S[C@]2(C(=O)NCC(C)C)CC(=O)N(C3Cc4ccccc4C3)[C@@H]2c2ccc(CO)cc2I)cc1 | -0.305 | -0.552 (inactive) | 0.491 (inactive) | 0.389 (inactive) | 1.42 (inactive) | -1.21 | -0.182 | -0.284 | -0.183 | -0.51 | -0.715 (inactive) | -0.192 | 2.92 (inactive) | 0.768 (inactive) | 0.708 (inactive) | 0.475 (inactive) | -0.447 | 1.25 (inactive) | 0.0492 (inactive) | 1.47 |
| CN1C(=O)[C@@H]2[C@@H](CC(COc3ccccc3)=C([C@H](O)CCc3ccccc3)[C@@H]2CO)C1=O | -0.0336 | -1.03 (inactive) | 0.272 (inactive) | 1.67 (inactive) | -1.18 (inactive) | -0.448 | -0.128 | 0.762 | 0.0706 | 0.497 | 2.03 (inactive) | -0.328 | 29.5 (active) | 21.6 (active) | -0.0433 (inactive) | 1.43 (inactive) | 0.867 | -0.561 (inactive) | 0.867 (inactive) | 0.199 |
